Source: PubChem BioAssay
The source made the active and inactive calls.

Assays:
[1] = E. coli DRC41 culture turbidity changes, primary screen, E. coli filamentation inducer project, strain DRC41, OD650, 48 h (AID 1152);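 also: E. coli MC1000 strain DRC41 lacking acrAB efflux pump and sulA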; conditions: E. coli DRC41 (acrAB sulA), higher = more signal, called active from +8 up or from −8 down
[2] = small-molecule binders of probe aLefty1, primary screen, biochemical, small-molecule microarray, 635/667 nm fluorescence (AID 1153); conditions: higher = more signal;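 also: score merges spot fluorescence with signal-to-noise ratio from the scanned slide images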
[3] = PSAC antagonists in infected red cells, primary screen, cell-based, P. falciparum Indochina, OD700, 1 h (AID 1154); conditions: P. falciparum Indochina infected RBC osmotic lysis, higher = more signal, called active from +8 up or from −8 down
[4] = PSAC antagonists in infected red cells, primary screen, cell-based, P. falciparum Indochina, OD700, 2 h (AID 1155);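 also: lysis reports solute entry through the parasite surface anion channel PSAC; channel blockers reduce lysis of infected cells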; conditions: P. falciparum Indochina infected erythrocytes, osmotic lysis OD700; higher = more signal, called active from +8 up or from −8 down
[5] = osmotic lysis modulators in infected erythrocytes, primary screen, PSAC antagonist project, cell-based, P. falciparum Indochina, OD700, 3 h (AID 1156); conditions: higher = more signal, called active from +8 up or from −8 down
[6] = PSAC antagonists in infected red cells, primary screen, cell-based, P. falciparum Indochina, OD700, 18 h (AID 1157); conditions: P. falciparum Indochina infected erythrocytes, osmotic lysis OD700, 18 h; higher = more signal, called active from +8 up or from −8 down
[7] = modulators of S6 phosphorylation in cells, primary screen, cell-based, A549, cytoblot, luminescence, serum-stimulated (AID 1158); conditions: A549 phospho-S6 cytoblot, 5 h, higher = more signal;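 also: serum-stimulated A549 lung adenocarcinoma cells; signal is phosphorylated S6 detected by cytoblot immunostaining with HRP secondary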
[8] = target: NADPH oxidase 2 (Homo sapiens) (UniProt P04839); assay: NOX2-dependent H2O2 signal modulators, primary screen, NOX inhibitor project, cell-based, HEK293-NOX2, PMA-stimulated, Amplex Red fluorescence (AID 1159); conditions: 45 min, higher = more signal, called active from +8 up or from −8 down; also: test concentration not given here
Sequence of NADPH oxidase 2 (Homo sapiens) (P04839 whole entry, looked up): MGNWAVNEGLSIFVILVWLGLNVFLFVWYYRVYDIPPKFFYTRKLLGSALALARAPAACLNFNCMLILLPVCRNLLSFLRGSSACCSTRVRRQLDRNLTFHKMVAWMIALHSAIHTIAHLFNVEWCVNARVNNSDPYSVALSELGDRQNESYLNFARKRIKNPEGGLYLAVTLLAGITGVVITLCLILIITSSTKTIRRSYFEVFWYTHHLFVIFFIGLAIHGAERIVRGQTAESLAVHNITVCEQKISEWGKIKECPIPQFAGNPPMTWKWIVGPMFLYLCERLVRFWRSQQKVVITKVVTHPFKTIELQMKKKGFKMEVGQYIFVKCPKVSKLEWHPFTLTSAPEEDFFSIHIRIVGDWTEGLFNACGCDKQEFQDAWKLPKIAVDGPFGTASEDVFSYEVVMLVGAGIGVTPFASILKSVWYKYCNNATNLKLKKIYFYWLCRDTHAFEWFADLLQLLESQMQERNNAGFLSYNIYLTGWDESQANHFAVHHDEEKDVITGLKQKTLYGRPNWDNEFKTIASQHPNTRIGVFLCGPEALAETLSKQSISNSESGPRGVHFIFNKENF

[9] = target: NADPH oxidase 4 (Homo sapiens) (UniProt Q9NPH5); assay: NOX4-dependent H2O2 signal modulators, primary screen, NOX inhibitor project, cell-based, HEK293-NOX4, tetracycline-induced, Amplex Red fluorescence (AID 1160); conditions: 45 min, higher = more signal, called active from +8 up or from −8 down
Sequence of NADPH oxidase 4 (Homo sapiens) (Q9NPH5 whole entry, looked up): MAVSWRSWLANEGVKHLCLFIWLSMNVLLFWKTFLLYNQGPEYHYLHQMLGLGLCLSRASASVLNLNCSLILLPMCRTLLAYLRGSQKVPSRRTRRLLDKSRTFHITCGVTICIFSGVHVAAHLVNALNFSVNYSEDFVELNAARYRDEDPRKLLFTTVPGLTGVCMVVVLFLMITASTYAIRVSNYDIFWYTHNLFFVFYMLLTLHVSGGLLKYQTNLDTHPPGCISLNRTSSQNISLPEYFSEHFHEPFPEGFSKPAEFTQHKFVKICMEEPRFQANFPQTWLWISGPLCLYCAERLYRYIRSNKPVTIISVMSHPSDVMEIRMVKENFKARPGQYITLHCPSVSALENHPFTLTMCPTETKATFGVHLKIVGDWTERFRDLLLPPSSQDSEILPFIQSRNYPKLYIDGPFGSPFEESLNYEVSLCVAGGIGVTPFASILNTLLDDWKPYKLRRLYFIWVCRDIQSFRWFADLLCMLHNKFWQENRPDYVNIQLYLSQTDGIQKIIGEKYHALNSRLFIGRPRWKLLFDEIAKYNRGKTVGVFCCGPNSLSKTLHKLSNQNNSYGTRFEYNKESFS

[10] = target: NADPH oxidase 5 (Homo sapiens) (UniProt Q96PH1); assay: NOX5-dependent H2O2 signal modulators, primary screen, NOX inhibitor project, cell-based, HEK293-NOX5, Amplex Red fluorescence (AID 1161); conditions: HEK293-NOX5, ionomycin, 45 min, higher = more signal
Sequence of NADPH oxidase 5 (Homo sapiens) (Q96PH1 whole entry, looked up): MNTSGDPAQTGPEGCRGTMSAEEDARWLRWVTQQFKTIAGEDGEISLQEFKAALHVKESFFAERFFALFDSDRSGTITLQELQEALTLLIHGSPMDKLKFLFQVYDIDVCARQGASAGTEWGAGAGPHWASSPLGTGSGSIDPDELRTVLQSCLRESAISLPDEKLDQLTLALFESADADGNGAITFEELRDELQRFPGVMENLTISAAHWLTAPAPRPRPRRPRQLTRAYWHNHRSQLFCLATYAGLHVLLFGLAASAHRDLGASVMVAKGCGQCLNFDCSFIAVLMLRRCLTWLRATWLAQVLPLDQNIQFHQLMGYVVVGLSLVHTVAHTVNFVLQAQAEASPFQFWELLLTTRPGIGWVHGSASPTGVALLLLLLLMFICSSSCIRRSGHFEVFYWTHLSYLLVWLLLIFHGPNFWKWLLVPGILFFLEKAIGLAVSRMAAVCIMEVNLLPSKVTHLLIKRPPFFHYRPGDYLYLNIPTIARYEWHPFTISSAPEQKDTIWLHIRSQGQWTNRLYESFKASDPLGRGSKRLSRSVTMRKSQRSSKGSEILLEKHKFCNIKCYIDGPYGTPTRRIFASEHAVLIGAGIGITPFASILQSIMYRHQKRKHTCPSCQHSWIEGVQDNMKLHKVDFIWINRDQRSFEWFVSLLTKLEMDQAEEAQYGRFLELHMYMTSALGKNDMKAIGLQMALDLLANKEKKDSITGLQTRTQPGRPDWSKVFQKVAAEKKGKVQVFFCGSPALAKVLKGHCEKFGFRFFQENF

[11] = A549 cell viability effects, profiling panel, calcein-AM fluorescence, 48 h, basal (AID 1162); conditions: higher = more signal; also: test concentration not given here
[12] = adipocyte viability effects, profiling panel, cell-based, 3T3-L1 adipocytes, calcein-AM fluorescence, 48 h, basal (AID 1163); conditions: 3T3-L1 adipocytes viability, higher = more signal; also: test concentration not given here
[13] = HepG2 cell viability effects, profiling panel, calcein-AM fluorescence, 48 h, basal (AID 1164); conditions: higher = more signal; also: test concentration not given here
[14] = MM1S cell viability effects, profiling panel, calcein-AM fluorescence, 48 h, basal (AID 1165); conditions: higher = more signal;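 also: viability of MM1S multiple myeloma cells under basal unstimulated conditions; test concentration not given here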
[15] = basal RPMI8226 viability, no added stimulus, profiling panel, cell-based, calcein-AM fluorescence, 48 h, PK04 Diversity Set (AID 1166); conditions: RPMI8226 myeloma viability, higher = more signal;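 also: cells grown under basal conditions without added stimulus; test concentration not given here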
[16] = basal HepG2 mitochondrial membrane potential changes, profiling panel, cell-based, JC-1 fluorescence, 24 h, 100 nL compound (AID 1167); conditions: higher = more signal; also: test concentration not given here
[17] = basal 3T3-L1 adipocyte mitochondrial potential changes, profiling panel, cell-based, JC-1 fluorescence, 3T3-L1 adipocytes, 24 h, 100 nL compound (AID 1168); conditions: JC-1 mitochondrial fluorescence, higher = more signal, called active from +8 up or from −8 down; also: test concentration not given here
[18] = basal RPMI8226 mitochondrial membrane potential changes, profiling panel, cell-based, JC-1 fluorescence, 24 h, 100 nL compound (AID 1169); conditions: RPMI8226 myeloma, JC-1 mitochondrial potential fluorescence, higher = more signal; also: test concentration not given here
[19] = basal MM1S mitochondrial membrane potential changes, profiling panel, cell-based, JC-1 fluorescence, 24 h, 100 nL compound (AID 1170); conditions: higher = more signal; also: test concentration not given here
[20] = A549 lung cancer cell viability effects, profiling panel, resazurin fluorescence, 24 h, PK04 Diversity Set (AID 1171); conditions: higher = more signal, called active from +8 up or from −8 down; also: test concentration not given here

Structure (SMILES) | z-score [1] | composite z-score [2] | z-score [3] | z-score [4] | z-score [5] | z-score [6] | z-score [7] | z-score [8] | z-score [9] | z-score [10] | z-score [11] | z-score [12] | z-score [13] | z-score [14] | z-score [15] | z-score [16] | z-score [17] | z-score [18] | z-score [19] | z-score [20]
C[C@H]1CC[C@@H](C(=O)O)N[C@@H]1c1ccc(C#CCN(C)C)cc1 | 0.883 (inactive) | -0.231 | 0.167 (inactive) | -0.219 (inactive) | 0.274 (inactive) | -0.0947 (inactive) | 0.112 | 0.903 (inactive) | -0.00118 (inactive) | 0.0715 | 0.683 | 0.398 | 0.777 | 0.601 | -0.338 | 0.984 | 0.461 (inactive) | -0.562 | 0.921 | 0.413 (inactive)
CC(C)N1CC=CC23O[C@@H]4C=CCCOC(=O)C4[C@H]2C(=O)N(CCCCCCO)[C@@H]3C1=O (stereo not given in full) | 0.383 (inactive) | -0.007 | 0.156 (inactive) | 0.405 (inactive) | 0.799 (inactive) | 0.647 (inactive) | 0.342 | 0.584 (inactive) | -0.185 (inactive) | 1.52 | 0.647 | -0.505 | 0.677 | 0.585 | 0.788 | 0.614 | 0.294 (inactive) | 0.936 | -0.768 | 0.711 (inactive)
CCCCc1nc2c(c3c1C[C@H](C)OC3)CN(CCC(C)C)CC2 | -0.192 (inactive) | -0.106 | 1.35 (inactive) | 0.977 (inactive) | 0.816 (inactive) | 0.589 (inactive) | 0.171 | 0.35 (inactive) | 0.315 (inactive) | 0.776 | 1.25 | -0.11 | 0.597 | 0.411 | -1.35 | 2.01 | -0.836 (inactive) | -0.0883 | 0.301 | 0.6 (inactive)
CCOC(=O)CCN1C(=O)[C@H]2[C@H]3[C@H](O)[C@H](O)CC(=NNC(=O)OCc4ccc(OC)cc4)[C@@H]3CC[C@H]2C1=O | 0.0393 (inactive) | 0.0288 | 6.59 (inactive) | 1.07 (inactive) | -0.495 (inactive) | 0.353 (inactive) | -0.587 | -3.2 (inactive) | -0.169 (inactive) | -0.974 | -0.212 | -0.426 | -0.367 | 0.717 | 0.0819 | -0.547 | -0.0296 (inactive) | -0.91 | -1.1 | -0.807 (inactive)
C=CCOC(=O)[C@H]1[C@@H]2C(=O)O[C@@H](c3ccccc3)[C@@H](c3ccccc3)N2[C@@H](c2ccc(OCCOC(=O)[C@H]3C[C@H]4C(=O)N5CCC[C@H]5C(=O)N4[C@H]3c3cccc(OCCO)c3)cc2)[C@]12C(=O)Nc1ccc(I)cc12 | -0.709 (inactive) | 1.72 | 0.491 (inactive) | 0.641 (inactive) | -2.53 (inactive) | 0.131 (inactive) | -0.0041 | -0.669 (inactive) | 0.165 (inactive) | 0.261 | -0.0113 | 0.199 | 0.144 | 0.817 | -0.452 | -0.0589 | -0.518 (inactive) | -0.855 | -0.122 | 0.9 (inactive)
CC(CCN1CCCCc2nc(C)c(C)cc21)=NOC(C)CN1CCCc2nc(C)c(C)cc21 (stereo not given) | -1.7 (inactive) | 0.79 | 1.6 (inactive) | 0.549 (inactive) | -0.19 (inactive) | 0.488 (inactive) | -0.569 | -1 (inactive) | 0.11 (inactive) | -1.79 | -0.587 | -0.315 | -0.253 | -2.66 | -0.681 | 0.346 | -1.7 (inactive) | 0.133 | -0.269 | 0.37 (inactive)
O=C1[C@H]2[C@H]3[C@H](O)[C@H](O)CC(=NO[C@@H]4O[C@H](CO)[C@@H](O)[C@H](O)[C@H]4O)[C@H]3CC[C@H]2C(=O)N1C1CCCCC1 | -0.094 (inactive) | -0.0046 | 3.65 (inactive) | -0.0811 (inactive) | -0.284 (inactive) | -0.136 (inactive) | 0.561 | -0.717 (inactive) | 1.15 (inactive) | 0.329 | -0.649 | 0.034 | -0.627 | 0.206 | 0.115 | -0.871 | -1.53 (inactive) | 0.368 | -0.11 | 0.302 (inactive)
CC(C)NC(=O)[C@@]1(c2ccc([N+](=O)[O-])cc2)CC(=O)N(CC23CC4CC(CC(C4)C2)C3)[C@@H]1c1ccc(CO)cc1I | -0.805 (inactive) | 0.167 | 18.8 (active) | 5.45 (inactive) | 1.59 (inactive) | 1.28 (inactive) | 0.018 | 2.19 (inactive) | 0.215 (inactive) | 1.35 | -1.58 | 0.58 | -4.89 | -3.8 | -4.29 | 0.421 | 0.402 (inactive) | -0.929 | -2.08 | -3.65 (inactive)
CCc1cccc(NC(=O)O[C@H]2[C@H](OC(=O)Nc3ccc4c(c3)OCO4)[C@@H](OC(=O)Nc3ccc4c(c3)OCO4)[C@@H](OC)O[C@@H]2CO)c1 | 0.861 (inactive) | 1.01 | 7.56 (inactive) | 1.22 (inactive) | 1.37 (inactive) | 0.495 (inactive) | 0.19 | -3.12 (inactive) | -0.812 (inactive) | -1.87 | -1.1 | 0.29 | -1.66 | -1.33 | -0.976 | 0.0535 | 0.892 (inactive) | -0.806 | -0.503 | 0.735 (inactive)
COC(=O)[C@H](C)NC(=O)[C@@H](C)CO | -0.534 (inactive) | 0.138 | 0.295 (inactive) | 0.451 (inactive) | 0.372 (inactive) | 0.665 (inactive) | 0.656 | -0.371 (inactive) | -0.71 (inactive) | 0.468 | -0.562 | 0.945 | -0.524 | 0.363 | -1.21 | -0.355 | -0.0968 (inactive) | -0.04 | 0.384 | -0.939 (inactive)
C[C@@H]1C=CCC(=O)OC[C@H](C)C(=O)N2CCC[C@H]2C(=O)OC1 | 0.665 (inactive) | -0.384 | 0.29 (inactive) | 0.149 (inactive) | 1.11 (inactive) | 0.097 (inactive) | -0.39 | -0.49 (inactive) | 0.445 (inactive) | -0.764 | -0.581 | 0.0764 | -0.492 | 0.13 | -0.665 | -0.248 | -1.27 (inactive) | 0.363 | -0.583 | -0.0059 (inactive)
COc1ccc(O[C@H]2C=C[C@@H](c3ccccc3)O[C@@H]2COC(=O)CCC(C)=NOCC[C@@H]2C=C[C@H](OC(C)=O)[C@@H](COC(C)=O)O2)cc1 | -0.445 (inactive) | -0.0176 | 8.07 (active) | 1.2 (inactive) | 1 (inactive) | 0.588 (inactive) | -0.268 | -1.64 (inactive) | -0.327 (inactive) | -2.19 | -0.284 | -0.699 | -0.1 | -0.919 | -0.112 | -0.359 | 0.0763 (inactive) | -0.55 | -0.522 | 0.369 (inactive)
CCCNC(=O)OC[C@H]1O[C@H](CCON=C2[C@H]3CCn4c(=O)n(-c5ccccc5)c(=O)n4[C@H]3[C@H](O)[C@@H]3O[C@H]23)C=C[C@@H]1Oc1ccc(OC)cc1 | 0.653 (inactive) | 0.198 | 1.69 (inactive) | -0.0218 (inactive) | 0.378 (inactive) | 0.268 (inactive) | -0.254 | -1.58 (inactive) | -0.373 (inactive) | -0.987 | -0.343 | -0.414 | -0.555 | -1.83 | -1.44 | -0.25 | -0.567 (inactive) | -0.7 | -0.75 | -1.2 (inactive)
COC(=O)[C@@H]1CC[C@H](C)[C@@H](c2ccc(C)cc2)N1C(=O)c1ccc(C=NOC(C)CN2CCCCc3nc(C)c(C)cc32)cc1 (stereo not given in full) | 0.173 (inactive) | -0.0449 | 1.21 (inactive) | 0.369 (inactive) | 1.03 (inactive) | 0.367 (inactive) | -0.122 | -0.202 (inactive) | -1.62 (inactive) | 0.64 | -1.19 | -0.0501 | -2.59 | -2.73 | -4 | -0.414 | -1.72 (inactive) | -1.16 | -1.54 | 2.21 (inactive)
C=C(/C(=C/C[C@H](OC(C)=O)c1ccc(OCCO)cc1)c1cnc2ccccc2c1)C(C)C | 1.02 (inactive) | -0.314 | 12.8 (active) | 1.64 (inactive) | 1.56 (inactive) | 0.749 (inactive) | 0.268 | -2.21 (inactive) | -0.569 (inactive) | -1.8 | 0.207 | 1.03 | -0.427 | -0.753 | 0.383 | 1.56 | -0.449 (inactive) | -0.416 | 0.0674 | 1.76 (inactive)
COCCCNC(=O)[C@]1(Cc2ccccc2)N=C(c2ccc(OCCCO)cc2)O[C@@H]1c1ccccc1 | -1.43 (inactive) | 0.301 | 26.9 (active) | 18.6 (active) | 0.972 (inactive) | 2.34 (inactive) | -0.612 | -1.04 (inactive) | 0.654 (inactive) | 1.1 | -0.2 | 0.346 | 0.0484 | -2.27 | -0.701 | -0.175 | 0.492 (inactive) | -0.286 | -0.498 | 2.67 (inactive)
